{"source": "the supplement of paper PMC9135407", "system": "primary human hepatic stellate cells (donor 1)", "test": "scaled lipid accumulation score (0 = DMSO-like, 1 = nortriptyline-like); higher = stronger HSC inactivation (lipid re-accumulation), active = hit call of the paper", "conditions": "48 h", "key": {"[1]": {"conditions": "library stock concentration: 10 mM"}}, "note": "Values joined by “and” are separate entries in the source; they are usually repeats but may differ in a detail not shown here. Identical values can stand only once. Counter-ions that a name gives are not always drawn. About 620 (11%) of roughly 5,800 compounds showed activity. The sample as a whole holds a higher share of actives than the screen did. Values without a mark were called inactive.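 How the source made its calls: active = score above a cut-off or among the top three wells of a plate; in these data no inactive exceeds 0.85.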"}
{"smiles": "CCCCC/C=C\\C/C=C\\C/C=C\\C/C=C\\CCCC(=O)N(C)C", "note": "[Arachidonoyl-N,N-dimethyl amide]", "values": [{"measurement": "scaled lipid accumulation score", "setting": "library stock concentration: 1 mM", "value": 0.01}]}
{"smiles": "CC(N)C(O)c1ccccc1", "note": "(stereo unspecified) [Phenylpropanolamine hydrochloride]", "values": [{"measurement": "scaled lipid accumulation score", "value": "≤ 0"}, {"measurement": "scaled lipid accumulation score", "setting": "library stock concentration: 10.7 mM", "value": "≤ -0.001"}]}
{"smiles": "CC(N)C(O)c1ccccc1", "note": "(stereo unspecified) [Phenylpropanolamine]", "values": [{"measurement": "scaled lipid accumulation score", "setting": "library stock concentration: 13.2 mM", "value": "≤ 0"}]}
{"smiles": "C=C[C@H]1CN2CC[C@H]1C[C@H]2[C@H](OC(=O)OCC)c1ccnc2ccc(OC)cc12", "note": "[Quinine ethyl carbonate]", "values": [{"measurement": "scaled lipid accumulation score", "setting": "library stock concentration: 5 mM", "value": "≤ -0.001"}, {"measurement": "scaled lipid accumulation score", "setting": "[1]", "value": 0.318}]}
{"smiles": "CN1C[C@H](C(=O)N[C@]2(C)O[C@@]3(O)[C@@H]4CCCN4C(=O)[C@H](Cc4ccccc4)N3C2=O)C[C@@H]2c3cccc4[nH]cc(c34)C[C@H]21", "note": "[Dihydroergotamine tartrate]", "values": [{"measurement": "scaled lipid accumulation score", "value": 0.119}]}
{"smiles": "CN1C[C@H](C(=O)N[C@]2(C)O[C@@]3(O)[C@@H]4CCCN4C(=O)[C@H](Cc4ccccc4)N3C2=O)C[C@@H]2c3cccc4[nH]cc(c34)C[C@H]21", "note": "[Dihydroergotamine mesylate]", "values": [{"measurement": "scaled lipid accumulation score", "setting": "library stock concentration: 2.9 mM", "value": "≤ 0"}, {"measurement": "scaled lipid accumulation score", "setting": "[1]", "value": "0.16 and 0.216"}]}
{"smiles": "CN1C[C@H](C(=O)N[C@]2(C)O[C@@]3(O)[C@@H]4CCCN4C(=O)[C@H](Cc4ccccc4)N3C2=O)C[C@@H]2c3cccc4[nH]cc(c34)C[C@H]21.CS(=O)(=O)O", "note": "[Dihydroergotamine methanesulfonate]", "values": [{"measurement": "scaled lipid accumulation score", "setting": "[1]", "value": "1.06 (active)"}]}
{"smiles": "CC(C)[C@@]1(NC(=O)[C@@H]2C[C@@H]3c4cccc5[nH]cc(c45)C[C@H]3N(C)C2)O[C@@]2(O)[C@@H]3CCCN3C(=O)[C@H](Cc3ccccc3)N2C1=O", "note": "[Dihydroergocristine mesylate]", "values": [{"measurement": "scaled lipid accumulation score", "value": 0.232}, {"measurement": "scaled lipid accumulation score", "setting": "[1]", "value": 0.54}]}
{"smiles": "FC(F)(F)c1cccc(C2=CCN(CCc3ccc4ccccc4c3)CC2)c1", "note": "[Xaliproden hydrochloride]", "values": [{"measurement": "scaled lipid accumulation score", "setting": "[1]", "value": 0.229}]}
{"smiles": "CC(N)Cc1cnc[nH]1", "note": "(stereo unspecified)", "values": [{"measurement": "scaled lipid accumulation score", "setting": "[1]", "value": 0.028}]}
{"smiles": "CN1CC[C@]23CCCC[C@H]2[C@H]1Cc1ccc(O)cc13", "values": [{"measurement": "scaled lipid accumulation score", "setting": "library stock concentration: 9.9 mM", "value": "≤ 0"}]}
{"smiles": "CC(=O)O[C@H]1C[C@@H]2CC[C@@H]3[C@H](CCC4(C)[C@H]3C[C@H]([N+]3(C)CCCCC3)[C@@H]4OC(C)=O)C2(C)C[C@@H]1[N+]1(C)CCCCC1", "note": "(stereo partly specified) [Pancuronium Br]", "values": [{"measurement": "scaled lipid accumulation score", "setting": "library stock concentration: 3.5 mM", "value": "≤ -0.006"}]}
{"smiles": "CNC(Cc1c[nH]c2ccccc12)C(=O)O", "note": "(stereo unspecified) [Abrine (l)]", "values": [{"measurement": "scaled lipid accumulation score", "setting": "[1]", "value": "≤ 0"}]}
{"smiles": "Cc1n[nH]c2ccc(-c3cncc(OC[C@@H](N)Cc4c[nH]c5ccccc45)c3)cc12", "values": [{"measurement": "scaled lipid accumulation score", "setting": "library stock concentration: 400 uM", "value": "1 (active)"}]}
{"smiles": "Cc1[nH]nc2ccc(-c3cncc(OC[C@@H](N)Cc4c[nH]c5ccccc45)c3)cc12", "values": [{"measurement": "scaled lipid accumulation score", "setting": "library stock concentration: 80 uM", "value": 0.308}, {"measurement": "scaled lipid accumulation score", "setting": "library stock concentration: 2 mM", "value": 0.593}, {"measurement": "scaled lipid accumulation score", "setting": "[1]", "value": 0.427}]}
